In all, about 70,000 compounds went through this assay and about 120 (0.17%) were called active. This excerpt belongs to a sample that is enriched for actives. A number with no mark means an inactive call. Rule as the data show it: active = inhibition above about 34%; inconclusive = no clear call, values can overlap the other calls; inactive = below about 11%.
target: Isocitrate dehydrogenase [NADP] cytoplasmic (Homo sapiens) (UniProt O75874); test: PubChem AID 624101; conditions: IDH1 R132H reductase, diaphorase/resazurin fluorescence, 60 min; at 10 µM; hits give high values;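 also: 0% = DMSO and 100% = no enzyme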
Sequence (O75874 whole entry R132H): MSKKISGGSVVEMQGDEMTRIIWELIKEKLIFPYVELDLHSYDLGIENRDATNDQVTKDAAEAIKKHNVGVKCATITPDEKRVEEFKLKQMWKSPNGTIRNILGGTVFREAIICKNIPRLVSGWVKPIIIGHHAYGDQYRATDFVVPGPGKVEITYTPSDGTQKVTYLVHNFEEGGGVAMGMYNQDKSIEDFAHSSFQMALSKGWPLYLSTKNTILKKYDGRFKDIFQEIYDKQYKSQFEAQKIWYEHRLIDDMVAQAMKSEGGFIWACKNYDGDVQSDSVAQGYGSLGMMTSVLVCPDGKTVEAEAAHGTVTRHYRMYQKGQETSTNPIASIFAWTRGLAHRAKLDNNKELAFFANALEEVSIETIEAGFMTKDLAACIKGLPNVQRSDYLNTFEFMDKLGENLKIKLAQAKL

Compound	inhibition
CC(=O)N(C)C[C@H]1Oc2cc(-c3ccc(C)cc3)ccc2S(=O)(=O)N([C@@H](C)CO)C[C@@H]1C	5.52%
O=C(C[C@H]1CC[C@@H](NC(=O)Nc2ccc(F)cc2)[C@@H](CO)O1)NCCN1CCCC1	-0.0445%
COc1ccc(C(=O)Nc2ccc3c(c2)C(=O)N(C)C[C@@H](OC)[C@H](C)CN(C(C)=O)[C@@H](C)CO3)cc1	0.119%
CCC(=O)Nc1ccc2c(c1)OC[C@@H](C)N(CC1CC1)C[C@H](C)[C@H](OC)CN(C)C2=O	0.102%
O=C(Nc1ccc2c(c1)OCO2)N[C@@H]1CC[C@H](CC(=O)N2CCN(c3ccccc3)CC2)O[C@@H]1CO	-0.0065%
CO[C@@H]1CN(C)C(=O)c2ccc(NS(C)(=O)=O)cc2OC[C@H](C)NC[C@H]1C	0.02%
CO[C@@H]1CN(C)C(=O)c2ccc(NS(C)(=O)=O)cc2OC[C@H](C)N(C(=O)C2CC2)C[C@H]1C	-0.15%
C[C@@H]1CN([C@H](C)CO)S(=O)(=O)c2ccc(C3=CCCC3)cc2O[C@H]1CN(C)C(=O)c1ccccc1	1.4%
COc1cccc(-c2cn(CC[C@H]3CC[C@H](NC(=O)CN(C)C)[C@H](CO)O3)nn2)c1	-0.376%
CO[C@@H]1CN(C)C(=O)c2cc(NC(C)=O)ccc2OC[C@H](C)N(Cc2ccccn2)C[C@H]1C	0.0735%
C[C@@H]1CN([C@@H](C)CO)S(=O)(=O)c2ccc(C#Cc3ccccc3)cc2O[C@@H]1CN(C)C(=O)C1CC1	-0.265%
CO[C@@H]1CN(C)C(=O)c2cc(NS(C)(=O)=O)ccc2OC[C@@H](C)N(C(=O)C2CCC2)C[C@@H]1C	-0.303%
O=C(NCC[C@@H]1CC[C@H](NS(=O)(=O)c2cccc(F)c2)[C@H](CO)O1)c1cnccn1	-0.0355%
CN(C)C(=O)C[C@@H]1CC[C@@H](NS(=O)(=O)c2ccccc2)[C@H](CO)O1	-0.243%
O=C(C[C@@H]1CC[C@H](NC(=O)CN2CCOCC2)[C@@H](CO)O1)NCCc1ccccc1	0.1%
CCC(=O)Nc1ccc2c(c1)C(=O)N(C)C[C@H](OC)[C@H](C)CN(C(=O)c1ccccc1F)[C@@H](C)CO2	-0.083%
Cc1ccc(-c2cc(C(F)(F)F)n3nc(C(=O)NCCN4CCOCC4)c(Cl)c3n2)cc1	-0.63%
Cc1noc(C)c1C(=O)N(C)C[C@H]1OCc2ccccc2-c2c(n(C)c3ccccc23)C(=O)N([C@@H](C)CO)C[C@H]1C	-2%

Compound	inhibition
CCC(=O)N(C)C[C@@H]1Oc2ncc(-c3ccccc3OC)cc2C(=O)N([C@@H](C)CO)C[C@@H]1C	-0.321%
O=C(C[C@@H]1C[C@@H]2c3cc(NC(=O)C4CCOCC4)ccc3O[C@@H]2[C@H](CO)O1)NCc1ccncc1	-0.106%
CCC(=O)Nc1ccc2c(c1)C(=O)N(C)C[C@@H](OC)[C@H](C)CN(Cc1ccccc1C(=O)O)[C@@H](C)CO2	-0.502%
COc1ccccc1S(=O)(=O)N[C@@H]1C=C[C@H](CC(=O)N2CCN(C)CC2)O[C@@H]1CO	0.0315%
O=C(N[C@H]1CC[C@@H](CCNS(=O)(=O)c2ccccc2)O[C@@H]1CO)c1cnccn1	-0.078%
CS(=O)(=O)Nc1ccc2c(c1)[C@H]1C[C@H](CC(=O)NCc3ccc(Cl)cc3)O[C@@H](CO)[C@H]1O2	-0.335%
CO[C@@H]1CN(C)C(=O)c2ccc(NC(C)=O)cc2OC[C@@H](C)N(Cc2ccc(-c3ccccn3)cc2)C[C@H]1C	-0.357%
O=C(C[C@H]1CC[C@H](NC(=O)C2CCC2)[C@@H](CO)O1)Nc1nccs1	0.192%
Cc1ccc(S(=O)(=O)N[C@H]2C=C[C@@H](CC(=O)NCCc3ccncc3)O[C@@H]2CO)cc1	-0.308%
O=C(C[C@@H]1C=C[C@H](NC(=O)c2ccc3c(c2)OCO3)[C@H](CO)O1)NCc1ccc(Oc2ccccc2)cc1	-0.347%
CO[C@H]1CC[C@@H]2CCOc3c(C#N)cccc3C(=O)N(C)CCCC(=O)N(C)C[C@@H]1O2	-0.199%
COCC(=O)Nc1ccc2c(c1)[C@H]1C[C@H](CC(=O)OC)O[C@@H](CO)[C@H]1O2	-0.0115%
CO[C@H]1CN(C)C(=O)c2cc(NS(C)(=O)=O)ccc2OC[C@H](C)N(C(=O)C2CCCC2)C[C@H]1C	0.272%
CO[C@@H]1CN(C)C(=O)c2ccc(NS(=O)(=O)c3ccc(Cl)cc3)cc2OC[C@H](C)N(C(=O)NC(C)C)C[C@H]1C	0.21%
CNC[C@H]1Oc2cc(C#Cc3ccccc3)ccc2S(=O)(=O)N([C@@H](C)CO)C[C@@H]1C	4.92%
O=C(NCc1cccnc1)c1cnn2c(C(F)F)cc(-c3ccccc3)nc12	-0.254%
Cc1noc(C)c1NC(=O)N(C)C[C@H]1Oc2ccc(NS(=O)(=O)c3ccc(Cl)cc3)cc2CC(=O)N([C@H](C)CO)C[C@@H]1C	0.108%

From PubChem BioAssay AID624101 (Broad Institute, 2012)
